Test results taken from PubChem BioAssay (NCI).
Compounds without any hit were thinned out: in the full panel of roughly 83,000, 20% have a hit.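 Results are percent growth after 48 hours of single-concentration exposure. 100 means growth as in untreated cells, lower positive values show inhibition; negative values down to -100 show cell death.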 Values without a mark were called inactive. Active and inactive are the calls of the source.

These compounds were tested on RPMI-8226 leukemia (assay: NCI-60 one-dose screen, 48 h (100 = growth as untreated, 0 = no growth, -100 = all killed)). Settings: 10 µM unless noted.
Experimental: Growth inhibition of the RPMI-8226 human tumor cell line is measured as a screen for anti-cancer activity. Cells are grown in 96 well plates and exposed to the test compound for 48 hours. Compounds are tested at a single concentration, which is 10^-5 M for most compounds. The reported endpoint is percent growth (GI% or GIPRCNT), where numbers from 0 - 100% represent growth inhibition, and numbers from -100% - 0 represent cell death. For example, a value of 40 represents 60% growth inhibition. A value of 0 means no net growth occurred over the course of the experiment. A value of -40 indicates 40% of cells at the beginning of the experiment died by the end of the experiment. A value of -100 means all cells are dead at the end of the experiment.
NCI-60 Human Tumor Cell Lines Screen was performed using the standard one-dose NCI protocol, which is described in more detail at https://dtp.cancer.gov/discovery_development/nci-60/default.htm.
Compounds with GIPRCNT values below 10 were considered active. Activity score was based on GIPRCNT using the following formula: […]
Score is 0 for GIPRCNT values of 100 or above, 50 for GIPRCNT values of 0, and 100 for GIPRCNT values of -100.
With `COc1ccc(C(=O)c2cc(OC)c(OC)c(OC)c2)cc1/C=C/C(=O)c1ccc(OC)c(OC)c1` the growth was 8.82% (active).
Work on `COc1cc(CCn2nnc3c(NCCCCO)ncnc32)cc(OC)c1` yielded a growth of 95.7%.
`CCC1CCc2nc3sc(C(=O)Nc4cccc(C)c4)c(N)c3cc2C1` (stereo not given) gave a growth of 56.5%.
In the case of `CCc1cccc(C)c1NC(=O)c1sc2nc3c(cc2c1N)C(=O)CCC3`, the growth is reported as 9.64% (active).
Compound `COc1cc(-c2cc(/C=C3\CCCCC3=O)[nH]n2)cc(OC)c1OC` has a growth of 86.4%.
`Cc1cc(C(=O)O)c(N)c(C)n1` gave a growth of 103%.
`CCC(=O)Oc1cc(/C=C/C(=O)O[C@H]2C[C@H]3CN4CCc5c([nH]c6cc(OC)ccc56)[C@@H]4C[C@@H]3[C@@H](C(=O)OC)[C@@H]2OC)ccc1OC` showed a growth of 39.9%.
`CCCCCCCCCCn1cc[n+](C)c1` showed a growth of 116%.
For `Nc1c(C(=O)Nc2cccc(C(F)(F)F)c2)sc2nc3c(cc12)C(O)CCC3` (stereo not given), the growth was 15.6%.
Compound `COc1cc2c(cc1OC)C1(C)N(CC2)C(=O)OC1(C)C` (stereo not given) has a growth of 105%.
For `O=Nc1c(-c2c(O)[nH]c3ccc([N+](=O)[O-])cc23)[nH]c2ccc(O)cc12`, the growth was -7.92% (active).
`COc1ccc(/C=C/c2nc(N3CCOCC3)c3nc(Cl)c(Cl)cc3n2)cc1OC` gave a growth of 98.7%.
`COc1cc(-c2csc(NC(=O)Nc3ccc(Cl)cc3Cl)n2)cc(OC)c1OC` was tested, and the growth was 30%.
`Cc1cc2c(C(C)C)c(O)c(O)c(C=NCCCCC(=O)O)c2c(O)c1-c1c(C)cc2c(C(C)C)c(O)c(O)c(C=NCCCCC(=O)O)c2c1O` showed a growth of 28.8%.
`C#CCN1C(=O)/C(=c2\sc3n(c2=O)NC2C(N=3)N(CC)C(=O)N2CC)c2ccccc21` (stereo not given) showed a growth of 59.3%.
`COc1ncc(-c2ccc3ncnc(Nc4cccc(Cl)c4)c3c2)cc1NS(=O)(=O)C1CC1` gave a growth of 26.7%.
Work on `CCCn1c(=S)sc2c(Cl)nc(C)nc21` yielded a growth of 99.1%.
`CCOC(=O)c1cc(/C(=N\O)c2cc(OC)c(OC)c(OC)c2)n2cc(C)cc(C)c12` showed a growth of 17.6%.
In the case of `Cn1cc(C=O)c2ccccc21`, the growth is reported as 98.4%.
For `COc1ccc(/C(=N\O)c2cc(OC)c(OC)c(OC)c2)c(OC)c1N`, the growth was 24.2%.
Compound `COc1cc(NC(=O)CCl)ccc(=O)c1` has a growth of 85.4%.
`COc1ccc2c(c1)NC(=O)CN2c1nc(NC2CC2)nc2ccccc12` showed a growth of 32.7%.
`CCC(C)NCC(=O)O` (stereo not given) was tested, and the growth was 90.1%.
`O=S(=O)(NCCNc1nccc(-c2c(-c3ccccc3)nc3sccn23)n1)c1ccc(O)cc1` gave a growth of 52.8%.
`COc1cc(Cn2c(-c3nonc3N)nc3ccccc32)ccc1C` gave a growth of 19.2%.
`Nc1c(C(=O)Nc2ccccc2)sc2nc3c(cc12)CCC3` gave a growth of 83.4%.
For `CCCCCCOc1ccc(C2(Cl)c3ccccc3N(C)c3ccccc32)cc1`, the growth was 47.5%.
Compound `COc1cc(C2C=C(C)N=C3SC=CN32)cc(OC)c1OC` (stereo not given) has a growth of 113%.
With `O=c1oc2cc(OS(=O)(=O)c3ccc(F)cc3)ccc2c2c1CCCCC2` the growth was 34.8%.
Compound `COc1cc(NC(=O)CSc2nc3ccc(C)cc3c(=O)n2-c2ccccc2)cc(OC)c1OC` has a growth of 76.3%.
For `CCCCCCCCCCCCCCCCC(Br)C(=O)O` (stereo not given), the growth was 84.6%.
With `COc1cccc(/C=C2\SC(N3CCN(c4ccccn4)CC3)=NC2=O)c1` the growth was 85.8%.
`Cc1cc(NC(=O)COC(=O)c2sc3cc(F)ccc3c2Cl)no1` was tested, and the growth was 114%.
`COc1cc(OC)c(C(=O)/C=C/c2cccc(C#N)c2)c(OC)c1` was tested, and the growth was 1.52% (active).
`CC(=O)OC[Si](C)(C)c1ccccc1` gave a growth of 110%.
In the case of `O=C(CCCn1c(=O)c2sc3ccccc3c2n2nnc(-c3ccccc3)c12)NCCc1cnc[nH]1`, the growth is reported as 62.5%.
For `Nc1nc(N)c2nc(CNc3ccc(C(=O)CC(CCC(=O)O)C(=O)O)cc3)cnc2n1` (stereo not given), the growth was 58.3%.
Compound `NC(=O)c1ccc2c(c1)OCO2` has a growth of 106%.
For `CCC#CC[C@H]1C/C=C2/C(=O)C=C[C@@H]2C/C=C\CCCC(=O)O1`, the growth was 4.15% (active).
Work on `COC1=CC(c2ccc[nH]2)=N/C1=C\c1[nH]c(C)c(C(=O)CCCCC(=O)NCc2ccccc2)c1C` yielded a growth of 65.6%.
